The whole screen tested about 5,500 compounds, of which about 2,000 (36%) were called active. Inconclusive results (about 18%) are left out. Rule as the data show it: active = normalized growth mostly below about 0.91 (no sharp cut-off); inconclusive = no clear call, values can overlap the other calls; inactive = mostly above about 0.92. The list shows a part of the results.
Test: chemical genetic growth profiling, strain panel (AID 1159580);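 also: tested at 20 µM; growth read once vehicle control cultures reached saturation at 30 °C; 1 = growth at the plate median or of vehicle wells; lower values mean less growth of the strain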
Settings: S. cerevisiae deletion strains, growth OD
[1] = locus YHR030C, strain SLT2, hits give low values
[2] = locus YHR079C, strain IRE1, hits give low values
[3] = locus YJL095W, strain BCK1, hits give low values
[4] = locus YJR066W, strain TOR1, hits give low values
[5] = locus YLR113W, strain HOG1, hits give low values
[6] = locus YNL183C, strain NPR1, hits give low values
[7] = locus YOR231W, strain MKK1, hits give low values
[8] = locus YPL256C, strain CLN2, hits give low values
[9] = locus YCL061C, strain MRC1, hits give low values
[10] = locus YJL187C, strain SWE1, hits give low values
[11] = locus YAL013W, strain DEP1, hits give low values
[12] = locus YDR150W, strain NUM1, hits give low values
[13] = locus YGR078C, strain PAC10, hits give low values
[14] = locus YPL055C, strain LGE1, hits give low values

Measured: normalized growth

CN/C(=C\[N+](=O)[O-])NCCSCc1csc(CN(C)C)n1
inactive: [1] 1.05 | [2] 1.04 | [3] 1.06 | [4] 0.927 | [5] 1.06 | [6] 0.996 | [7] 1.07 | [8] 1.08

CC(O)(P(=O)(O)O)P(=O)(O)O
inactive: locus YAL021C, strain ccr4, hits give low values 1.03 | locus YAL026C, strain drs2, hits give low values 0.993 | locus YAL030W, strain snc1, hits give low values 0.993 | locus YBL061C, strain skt5, hits give low values 0.993 | locus YBR009C, strain hhf1, hits give low values 0.976 | locus YBR023C, strain chs3, hits give low values 0.99 | locus YBR171W, strain sec66, hits give low values 0.992 | locus YBR231C, strain swc5, hits give low values 0.992 | locus YBR279W, strain paf1, hits give low values 0.997 | locus YCL011C, strain gbp2, hits give low values 0.99 | locus YCL016C, strain dcc1, hits give low values 0.988 | [9] 1 | locus YCL069W, strain vba3, hits give low values 0.992 | locus YCR088W, strain abp1, hits give low values 0.989 | locus YDL005C, strain med2, hits give low values 1 | locus YDL040C, strain nat1, hits give low values 0.997 | locus YDR001C, strain nth1, hits give low values 0.988 | locus YDR069C, strain doa4, hits give low values 0.978 | locus YDR137W, strain rgp1, hits give low values 1 | locus YDR159W, strain sac3, hits give low values 0.955 | locus YDR195W, strain ref2 0.93 | locus YDR297W, strain sur2, hits give low values 0.993 | locus YDR334W, strain swr1, hits give low values 0.987 | locus YDR335W, strain msn5, hits give low values 0.991 | locus YDR392W, strain spt3, hits give low values 0.868 | locus YEL003W, strain gim4, hits give low values 0.982 | locus YEL037C, strain rad23, hits give low values 0.985 | locus YEL061C, strain CIN8 (second series), hits give low values 0.982 | locus YER015W, strain faa2, hits give low values 0.999 | locus YER016W, strain bim1, hits give low values 0.979 | locus YER111C, strain swi4, hits give low values 0.989 | locus YER155C, strain BEM2 (second series), hits give low values 0.969 | locus YFR010W, strain ubp6, hits give low values 0.993 | locus YGL167C, strain pmr1, hits give low values 0.982 | locus YGL173C, strain kem1, hits give low values 0.987 | locus YGL227W, strain vid30, hits give low values 0.993 | locus YGL240W, strain doc1, hits give low values 0.982 | locus YGL253W, strain hxk2, hits give low values 0.984 | locus YHR013C, strain ard1, hits give low values 0.954 | locus YHR027C, strain rpn1, hits give low values 0.996 | [1] 0.958 | [2] 0.961 | locus YHR142W, strain chs7, hits give low values 0.998 | locus YJL092W, strain hpr5, hits give low values 0.987 | locus YJL095W, strain BCK1 (second series), hits give low values 0.994 | [3] 0.995 | locus YJL115W, strain asf1, hits give low values 0.986 | locus YJL129C, strain trk1, hits give low values 0.989 | locus YJL154C, strain vps35, hits give low values 0.986 | locus YJL164C, strain tpk1, hits give low values 1 | locus YJL166W, strain qcr8, hits give low values 0.996 | [10] 1 | [4] 0.93 | locus YKL160W, strain elf1, hits give low values 1.03 | locus YKR026C, strain gcn3, hits give low values 0.993 | locus YKR091W, strain srl3, hits give low values 0.995 | locus YLL001W, strain dnm1, hits give low values 0.98 | locus YLL026W, hits give low values 0.996 | locus YLL041C, strain sdh2, hits give low values 0.994 | locus YLR027C, strain aat2, hits give low values 0.999 | [5] 0.976 | locus YLR221C, strain rsa3, hits give low values 1.02 | locus YLR258W, strain gsy2, hits give low values 0.982 | locus YLR262C, strain YPT6 (second series), hits give low values 1 | locus YLR320W, strain mms22, hits give low values 0.983 | locus YLR342W, strain FKS1, hits give low values 1 | locus YLR357W, strain rsc2, hits give low values 0.981 | locus YLR370C, strain arc18, hits give low values 0.996 | locus YLR384C, strain iki3, hits give low values 0.995 | locus YML120C, strain ndi1, hits give low values 1.01 | locus YMR058W, strain fet3, hits give low values 0.998 | locus YMR125W, strain sto1, hits give low values 0.979 | locus YMR129W, hits give low values 0.994 | locus YMR205C, strain PFK2, hits give low values 0.967 | locus YMR231W, strain pep5, hits give low values 0.993 | locus YNL071W, strain lat1, hits give low values 0.993 | [6] 0.929 | locus YNL209W, strain ssb2, hits give low values 0.994 | locus YNL248C, strain rpa49, hits give low values 1.01 | locus YNL322C, strain KRE1 (second series), hits give low values 1 | locus YNR049C, strain mso1, hits give low values 0.985 | locus YOR001W, strain rrp6, hits give low values 1.02 | locus YOR070C, strain gyp1, hits give low values 0.992 | locus YOR080W, strain dia2, hits give low values 0.997 | locus YOR083W, strain WHI5, hits give low values 1.03 | locus YOR106W, strain vam3, hits give low values 1.02 | [7] 0.972 | locus YOR265W, strain rbl2, hits give low values 0.989 | locus YOR270C, strain vph1, hits give low values 0.99 | locus YOR290C, strain snf2, hits give low values 0.916 | locus YPL051W, strain arl3, hits give low values 1.01 | locus YPL078C, strain atp4, hits give low values 1.01 | locus YPL106C, strain sse1, hits give low values 0.985 | locus YPL240C, strain hsp82, hits give low values 0.983 | [8] 0.921

O=c1[nH]c2cc(C(F)(F)F)ccc2n1-c1cc(C(F)(F)F)ccc1O
inactive: [11] 1.02 | locus YAL040C, strain CLN3, hits give low values 0.998 | locus YCL061C, strain MRC1 (second series), hits give low values 1.01 | [12] 1.01 | locus YDR363W, strain ESC2, hits give low values 1.01 | locus YER002W, strain NOP16, hits give low values 1.02 | [13] 1.03 | locus YMR307W, strain GAS1, hits give low values 1.02 | locus YNL175C, strain NOP13, hits give low values 0.961 | locus YNL197C, strain WHI3, hits give low values 0.995 | locus YNL224C, strain SQS1, hits give low values 0.998 | locus YOR083W, strain WHI5 (second series), hits give low values 0.903 | [14] 1.01

FC(F)(F)c1ccc2[nH]c(=S)[nH]c2c1
inactive: [11] 0.995 | locus YBR229C, strain ROT2, hits give low values 0.996 | [9] 0.983 | locus YDL101C, strain DUN1, hits give low values 0.983 | locus YDL134C, strain PPH21, hits give low values 0.99 | [12] 0.986 | locus YEL061C, strain CIN8, hits give low values 0.998 | [13] 0.982 | locus YGR229C, strain SMI1, hits give low values 1 | [1] 0.89 | locus YHR087W, strain rtc3, hits give low values 0.999 | [10] 0.997 | locus YJR043C, strain POL32, hits give low values 0.986 | locus YJR075W, strain HOC1, hits give low values 1.01 | locus YLR039C, strain RIC1, hits give low values 0.952 | locus YLR058C, strain SHM2 (second series), hits give low values 0.994 | locus YLR085C, strain ARP6, hits give low values 0.955 | locus YLR262C, strain YPT6, hits give low values 0.963 | locus YML094W, strain GIM5, hits give low values 0.905 | locus YMR219W, strain ESC1, hits give low values 1 | locus YMR263W, strain SAP30, hits give low values 1.02 | locus YNL128W, strain TEP1, hits give low values 0.993 | locus YNL153C, strain GIM3, hits give low values 1 | locus YNL298W, strain CLA4 (second series), hits give low values 0.979 | locus YNL322C, strain KRE1, hits give low values 0.997 | locus YNR030W, strain Alg12, hits give low values 0.977 | locus YOL006C, strain TOP1, hits give low values 0.997 | [14] 0.98 | locus YPL241C, strain CIN2, hits give low values 0.966 | locus YPR135W, strain CTF4, hits give low values 0.779

Source: PubChem BioAssay AID1159580 (chemical genetic matrix, 2015)
